PubChem BioAssay (EPA / NIEHS)
Several values for one entry are separate records, joined by “and”; a condition that tells them apart may be missing. Equal values may be shown once. Inconclusive results are not listed. A structure can be active in one record and inactive in another. Activity calls are given as the source filed them. Rule for the calls, unless noted: active = hit-call score of the fitted dose curve at least 0.9, where 1 is the maximum; inactive = score below 0.9.

How the values were obtained:
[1] = ATG_PBREM_CIS: Attagene CIS-FACTORIAL HepG2 Assay for human Phenobarbital-responsive Enhancer Module (PBREM) (AID 2282955); conditions: HepG2 PBREM cis-reporter, Attagene multiplexed transcription; actives raise or lower the signal
Method in brief: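 HepG2 cells transiently transfected with multiple cis-regulated reporter transcription units; endogenous factor activity at the PBREM element measured as reporter mRNA 24 h after dosing, via RT-PCR and capillary electrophoresis of fluorescent fragments; bidirectional fitting versus DMSO.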

[2] = biological target: Paired box protein Pax-6 (Homo sapiens) (UniProt P26367); experiment: ATG_Pax6_CIS: Attagene CIS-FACTORIAL HepG2 Assay for human Paired Box 6 (PAX6) (AID 2282956); conditions: HepG2 CIS-FACTORIAL PAX6 reporter transcription, RNA readout; actives raise or lower the signal
Method in brief: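 Readout: reporter transcript fluorescence after RT-PCR and capillary electrophoresis. Cells: HepG2, transiently transfected with cis-regulated MRTUs. Exposure 24 h. Gain or loss of signal fitted bidirectionally relative to DMSO.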

[3] = ATG_PXRE_CIS: Attagene CIS-FACTORIAL HepG2 Assay for human Pregnane X Receptor Element (PXRE) (AID 2282957); conditions: HepG2 Attagene CIS-FACTORIAL PXRE reporter, mRNA; actives raise or lower the signal
Method in brief: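 Bidirectional activity, baselined to DMSO, derived from reporter mRNA fluorescence (RT-PCR plus capillary electrophoresis) in HepG2 cells bearing cis-promoter reporter units, 24 h exposure.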

[4] = ATG_PPRE_CIS: Attagene CIS-FACTORIAL HepG2 Assay for human Peroxisome Proliferator-activated Response Element (PPRE) (AID 2282958); conditions: HepG2 PPRE cis-element reporter, Attagene transcription factor profiling; actives raise or lower the signal
Method in brief: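 HepG2 cells transiently transfected with multiplexed cis-element reporter units measure endogenous transcription factor activity. After 24 h compound exposure, reporter mRNA is quantified by RT-PCR, 6-FAM labeling, HpaI digestion and capillary electrophoresis; bidirectional fits are made against DMSO baseline.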

[5] = ATG_RORE_CIS: Attagene CIS-FACTORIAL HepG2 Assay for human RAR-related Orphan Receptor Element (RORE) (AID 2282959); conditions: HepG2 Attagene cis-factorial RORE reporter, mRNA; actives raise or lower the signal
Method in brief: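 HepG2 cells transiently transfected with multiple cis-element reporter transcription units, exposed to chemical for 24 h. Reporter mRNA quantified by RT-PCR, 6-FAM primer-extension labeling, HpaI digestion and capillary electrophoresis; bidirectional fit versus DMSO baseline.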

[6] = ATG_Sox_CIS: Attagene CIS-FACTORIAL HepG2 Assay for human SRY-box transcription factor (SOX) (AID 2282960); conditions: HepG2 Attagene cis-factorial SOX reporter, mRNA; actives raise or lower the signal
Method in brief: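 HepG2 cells transiently transfected with cis-element-driven multiple reporter transcription units, dosed 24 h; reporter mRNA measured by RT-PCR, FAM labelling, HpaI digestion and capillary electrophoresis. Bidirectional fit versus DMSO baseline.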

[7] = biological target: Transcription factor Sp1 (Homo sapiens) (UniProt P08047); experiment: ATG_Sp1_CIS: Attagene CIS-FACTORIAL HepG2 Assay for human Specificity Protein 1 (Sp1) (AID 2282961); conditions: HepG2 Sp1 cis-reporter transcription, actives raise or lower the signal
Method in brief: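 HepG2 cells transiently transfected with multiple reporter transcription units driven by cis-regulatory elements; Sp1-responsive reporter mRNA measured 24 h after dosing by RT-PCR and capillary electrophoresis fluorescence, fitted bidirectionally against DMSO baseline.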

[8] = ATG_SREBP_CIS: Attagene CIS-FACTORIAL HepG2 Assay for human Sterol Regulatory Element Binding (SREBP) (AID 2282962); conditions: HepG2 Attagene cis-factorial SREBP reporter, mRNA; actives raise or lower the signal
Method in brief: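 Readout: fluorescent reporter-transcript peaks resolved by capillary electrophoresis after RT-PCR. Cells were human HepG2 carrying transfected cis-promoter reporter constructs, dosed for 24 h. Gain or loss of signal was fitted against DMSO controls.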

[9] = biological target: Signal transducer and activator of transcription 3 (Homo sapiens) (UniProt P40763); experiment: ATG_STAT3_CIS: Attagene CIS-FACTORIAL HepG2 Assay for human Signal Transducer and Activator of Transcription 3 (STAT3) (AID 2282963); conditions: HepG2, Attagene cis-factorial STAT3 reporter transcription; actives raise or lower the signal
Method in brief: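 Cis-factorial format: endogenous transcription factors in HepG2 drive transfected reporter units. After 24 h treatment, reporter RNA was reverse-transcribed, amplified, FAM-labelled and HpaI-digested before CE analysis; activity scored in both directions against DMSO.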

[10] = ATG_TA_CIS: Attagene CIS-FACTORIAL HepG2 Assay for human TA Basal Promoter (AID 2282964); conditions: HepG2 Attagene CIS-factorial TA basal promoter reporter; actives raise or lower the signal
Method in brief: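 HepG2 cells transiently transfected with multiple reporter units under cis promoter elements, reporting endogenous transcription factor activity; this endpoint tracks the TA basal promoter as background control. Reporter mRNA after 24 h dosing measured by RT-PCR/capillary electrophoresis; bidirectional fits versus DMSO.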

[11] = ATG_TCF_b_cat_CIS: Attagene CIS-FACTORIAL HepG2 Assay for human T-Cell-Factor with beta-catenin (TCF/b-cat) (AID 2282965); conditions: HepG2 TCF/beta-catenin cis-reporter transcription, actives raise or lower the signal
Method in brief: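 Endogenous TCF/LEF activity read as reporter transcript level via RT-PCR and capillary electrophoresis fluorescence in transfected HepG2, 24 h exposure; gain or loss of signal fitted against DMSO controls.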

[12] = ATG_TAL_CIS: Attagene CIS-FACTORIAL HepG2 Assay for human TAL Basal Promoter (AID 2282966); conditions: HepG2 Attagene cis-factorial TAL promoter reporter; actives raise or lower the signal;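 note: background control endpoint measuring basal TAL promoter reporter mRNA not a specific factor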
Method in brief: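 Human hepatoma HepG2 cells, transfected with promoter-regulated reporter units, were treated 24 h. Reporter transcript levels, measured through RT-PCR and capillary electrophoresis, were fitted for gain or loss relative to DMSO.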

[13] = ATG_TGFb_CIS: Attagene CIS-FACTORIAL HepG2 Assay for human Transforming Growth Factor (TGF) (AID 2282967); conditions: HepG2 Attagene CIS TGFb reporter, mRNA transcription; actives raise or lower the signal
Method in brief: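 HepG2 cells transiently transfected with cis-promoter-driven multiple reporter units measure endogenous TF activity; reporter mRNA quantified at 24 h by RT-PCR, FAM labeling, HpaI digestion and capillary electrophoresis. Bidirectional fit vs DMSO.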

[14] = biological target: Nuclear receptor subfamily 1 group I member 3 (Homo sapiens) (UniProt Q14994); experiment: ATG_CAR_TRANS: Attagene TRANS-FACTORIAL HepG2 Assay for human Constitutive Androstane Receptor (CAR) (AID 2282969; active = hit-call score of the fitted dose curve at least 0.9, where 1 is the maximum;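 note: activators raise reporter mRNA above DMSO so AC50 marks induction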); conditions: HepG2 Attagene TRANS-FACTORIAL CAR reporter
Method in brief: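 Signal is reporter mRNA induction relative to DMSO, measured 24 h after dosing by RT-PCR with fluorescent primer extension and capillary electrophoresis. Human HepG2 liver cells carried transiently transfected chimeric NR-Gal4/GAL4-UAS reporter constructs.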

[15] = biological target: Estrogen receptor (Homo sapiens) (UniProt P03372); experiment: ATG_ERa_TRANS: Attagene TRANS-FACTORIAL HepG2 Assay for human Estrogen Receptor alpha (ERa) (AID 2282970; active = hit-call score of the fitted dose curve at least 0.9, where 1 is the maximum); conditions: HepG2 Attagene TRANS ERa GAL4 reporter, mRNA
Method in brief: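 Signal derives from fluorescence of labelled reporter PCR fragments separated by capillary electrophoresis. HepG2 cells transiently carrying multiple GAL4-UAS reporter units were treated 24 hours, and induction above DMSO baseline was fitted as activity.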

[16] = biological target: X-box-binding protein 1 (Homo sapiens) (UniProt P17861); experiment: ATG_Xbp1_CIS: Attagene CIS-FACTORIAL HepG2 Assay for human X-box Binding Protein 1 (XBP1) (AID 2282972); conditions: HepG2 XBP1 cis-element reporter, Attagene multiplex; actives raise or lower the signal
Method in brief: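 Read-out: fluorescent reporter mRNA fragments resolved by capillary electrophoresis after RT-PCR. Human HepG2 liver cells carried transfected cis-promoter reporter units and were exposed to chemicals for 24 hours. Gain or loss of signal fitted relative to DMSO baseline.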

[17] = ATG_M_19_TRANS: Attagene TRANS-FACTORIAL HepG2 Assay for M19 Transcription Factor (Internal Marker) (AID 2282974; active = hit-call score of the fitted dose curve at least 0.9, where 1 is the maximum); conditions: HepG2 Attagene TRANS-FACTORIAL M19 internal marker reporter
Method in brief: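 HepG2 cells transiently transfected with multiple GAL4-UAS reporter transcription units were exposed to chemicals for 24 h. Reporter mRNA was read by RT-PCR, 6-FAM primer extension, HpaI digestion and capillary electrophoresis; gain of signal fitted relative to DMSO.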

[18] = ATG_GAL4_TRANS: Attagene TRANS-FACTORIAL HepG2 Assay for GAL4 (Internal Marker) (AID 2282976; active = hit-call score of the fitted dose curve at least 0.9, where 1 is the maximum); conditions: HepG2 Attagene TRANS GAL4 internal marker reporter
Method in brief: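 Liver HepG2 line bearing multiplexed GAL4-UAS reporter constructs; 24 h chemical treatment. Transcripts were quantified as fluorescent fragments on capillary electrophoresis after RT-PCR and HpaI cut, with activity fitted upward from DMSO.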

[19] = biological target: Estrogen-related receptor gamma (Homo sapiens) (UniProt P62508); experiment: ATG_ERRg_TRANS: Attagene TRANS-FACTORIAL HepG2 Assay for human Estrogen-Related Receptor gamma (ERRg) (AID 2282977; active = hit-call score of the fitted dose curve at least 0.9, where 1 is the maximum;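 note: hits increase reporter signal over DMSO so potencies reflect activators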); conditions: HepG2 Attagene TRANS reporter, ERRg transactivation
Method in brief: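 Readout: fluorescent reporter-mRNA fragments resolved by capillary electrophoresis after RT-PCR and HpaI cut. Cells: transiently transfected HepG2 carrying GAL4-UAS reporters driven by exogenous NR-Gal4 chimeras, dosed 24 h. Activity fitted upward relative to DMSO baseline.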

[20] = ATG_VDRE_CIS: Attagene CIS-FACTORIAL HepG2 Assay for human Vitamin D Receptor Element (VDRE) (AID 2282968); conditions: HepG2 VDRE cis-reporter transcription, actives raise or lower the signal
Method in brief: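 Measures endogenous factor activity through cis-element-driven reporter transcripts in transiently transfected HepG2. Cells are treated 24 h; reporter mRNA is quantified by RT-PCR and capillary electrophoresis; fitting is bidirectional.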

Measured: AC50

Sequence of Estrogen-related receptor gamma (Homo sapiens) (P62508 whole entry, looked up, the tested form may be a part): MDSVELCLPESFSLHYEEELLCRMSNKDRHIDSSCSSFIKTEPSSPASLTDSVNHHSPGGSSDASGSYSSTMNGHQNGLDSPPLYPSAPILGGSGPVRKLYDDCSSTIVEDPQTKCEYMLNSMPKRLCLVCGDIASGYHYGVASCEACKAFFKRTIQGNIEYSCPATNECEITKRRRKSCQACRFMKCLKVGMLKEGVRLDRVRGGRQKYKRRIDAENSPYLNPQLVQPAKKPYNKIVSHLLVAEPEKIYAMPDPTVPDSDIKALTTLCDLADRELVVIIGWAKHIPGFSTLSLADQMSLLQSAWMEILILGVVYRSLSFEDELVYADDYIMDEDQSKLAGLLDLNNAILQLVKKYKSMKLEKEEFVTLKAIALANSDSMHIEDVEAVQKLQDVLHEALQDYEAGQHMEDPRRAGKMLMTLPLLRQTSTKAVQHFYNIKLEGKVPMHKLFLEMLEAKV
Sequence of Nuclear receptor subfamily 1 group I member 3 (Homo sapiens) (Q14994 whole entry, looked up, the tested form may be a part): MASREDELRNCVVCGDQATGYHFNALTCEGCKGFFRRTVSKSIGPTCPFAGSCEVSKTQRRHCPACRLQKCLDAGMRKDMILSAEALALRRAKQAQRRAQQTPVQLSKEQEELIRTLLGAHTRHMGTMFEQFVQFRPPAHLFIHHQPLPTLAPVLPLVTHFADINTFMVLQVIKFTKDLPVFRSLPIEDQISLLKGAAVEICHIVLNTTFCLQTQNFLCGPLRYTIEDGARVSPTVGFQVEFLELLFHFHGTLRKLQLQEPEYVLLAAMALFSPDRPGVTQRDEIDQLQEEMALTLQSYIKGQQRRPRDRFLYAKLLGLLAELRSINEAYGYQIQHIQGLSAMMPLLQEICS
Sequence of Transcription factor Sp1 (Homo sapiens) (P08047 whole entry, looked up): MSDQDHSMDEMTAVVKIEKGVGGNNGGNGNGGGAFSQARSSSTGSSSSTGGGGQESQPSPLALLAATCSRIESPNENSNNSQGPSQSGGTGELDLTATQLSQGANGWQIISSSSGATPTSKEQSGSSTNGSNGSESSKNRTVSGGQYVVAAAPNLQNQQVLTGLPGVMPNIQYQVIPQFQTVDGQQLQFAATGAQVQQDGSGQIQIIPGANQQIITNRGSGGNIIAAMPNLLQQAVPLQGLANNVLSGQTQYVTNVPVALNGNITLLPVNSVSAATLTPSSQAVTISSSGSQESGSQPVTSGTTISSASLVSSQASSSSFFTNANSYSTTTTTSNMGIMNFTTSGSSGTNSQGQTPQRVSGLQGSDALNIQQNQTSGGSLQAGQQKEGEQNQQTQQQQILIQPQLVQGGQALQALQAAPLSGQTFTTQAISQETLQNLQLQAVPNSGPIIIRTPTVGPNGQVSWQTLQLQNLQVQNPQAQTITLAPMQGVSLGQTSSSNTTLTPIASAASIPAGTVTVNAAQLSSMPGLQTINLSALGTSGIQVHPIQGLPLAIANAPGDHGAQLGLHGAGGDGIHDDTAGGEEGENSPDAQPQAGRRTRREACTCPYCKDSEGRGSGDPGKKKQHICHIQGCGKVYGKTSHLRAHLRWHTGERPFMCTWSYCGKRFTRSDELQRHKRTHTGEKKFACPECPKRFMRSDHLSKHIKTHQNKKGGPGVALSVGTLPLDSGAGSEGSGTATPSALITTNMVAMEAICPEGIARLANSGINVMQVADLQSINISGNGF
Sequence of Signal transducer and activator of transcription 3 (Homo sapiens) (P40763 whole entry, looked up): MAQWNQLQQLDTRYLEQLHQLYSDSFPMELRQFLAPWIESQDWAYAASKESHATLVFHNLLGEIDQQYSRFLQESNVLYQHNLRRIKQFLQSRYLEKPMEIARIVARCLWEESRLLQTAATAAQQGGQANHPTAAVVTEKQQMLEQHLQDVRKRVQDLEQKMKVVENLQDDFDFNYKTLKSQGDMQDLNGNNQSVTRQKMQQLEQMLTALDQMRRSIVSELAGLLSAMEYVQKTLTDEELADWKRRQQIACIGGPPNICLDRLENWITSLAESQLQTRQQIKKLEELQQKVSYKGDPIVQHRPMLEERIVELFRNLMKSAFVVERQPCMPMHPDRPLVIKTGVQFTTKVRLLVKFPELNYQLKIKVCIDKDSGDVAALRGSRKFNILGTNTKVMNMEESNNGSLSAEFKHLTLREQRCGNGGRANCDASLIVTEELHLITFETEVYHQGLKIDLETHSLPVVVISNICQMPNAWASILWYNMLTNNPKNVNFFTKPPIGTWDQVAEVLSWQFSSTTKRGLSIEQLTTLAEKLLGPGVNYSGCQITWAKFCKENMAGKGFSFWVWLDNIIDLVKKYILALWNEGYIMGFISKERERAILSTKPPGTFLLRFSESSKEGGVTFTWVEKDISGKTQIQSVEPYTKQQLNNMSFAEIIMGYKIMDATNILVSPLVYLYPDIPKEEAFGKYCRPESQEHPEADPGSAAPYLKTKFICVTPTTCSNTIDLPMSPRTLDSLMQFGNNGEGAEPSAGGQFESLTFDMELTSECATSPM
Sequence of X-box-binding protein 1 (Homo sapiens) (P17861 whole entry, looked up, the tested form may be a part): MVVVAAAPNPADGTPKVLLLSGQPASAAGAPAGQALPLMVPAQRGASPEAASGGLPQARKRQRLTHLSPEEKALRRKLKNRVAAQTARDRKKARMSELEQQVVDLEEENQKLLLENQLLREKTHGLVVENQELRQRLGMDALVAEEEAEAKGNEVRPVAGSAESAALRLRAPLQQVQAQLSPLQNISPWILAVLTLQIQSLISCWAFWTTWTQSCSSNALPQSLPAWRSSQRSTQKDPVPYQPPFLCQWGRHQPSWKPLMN
Sequence of Paired box protein Pax-6 (Homo sapiens) (P26367 whole entry, looked up): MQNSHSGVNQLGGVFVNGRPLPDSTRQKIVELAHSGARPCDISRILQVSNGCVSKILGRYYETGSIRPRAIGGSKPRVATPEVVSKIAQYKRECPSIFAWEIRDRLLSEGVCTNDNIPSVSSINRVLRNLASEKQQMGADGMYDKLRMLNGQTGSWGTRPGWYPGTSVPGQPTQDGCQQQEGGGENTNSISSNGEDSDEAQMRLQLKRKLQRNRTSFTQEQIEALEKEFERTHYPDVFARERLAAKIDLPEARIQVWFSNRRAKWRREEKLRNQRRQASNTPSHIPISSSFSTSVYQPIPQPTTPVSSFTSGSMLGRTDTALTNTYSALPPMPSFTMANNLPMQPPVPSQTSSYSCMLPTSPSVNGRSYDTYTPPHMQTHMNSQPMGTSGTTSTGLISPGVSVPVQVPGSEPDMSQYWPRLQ
Sequence of Estrogen receptor (Homo sapiens) (P03372 whole entry, looked up, the tested form may be a part): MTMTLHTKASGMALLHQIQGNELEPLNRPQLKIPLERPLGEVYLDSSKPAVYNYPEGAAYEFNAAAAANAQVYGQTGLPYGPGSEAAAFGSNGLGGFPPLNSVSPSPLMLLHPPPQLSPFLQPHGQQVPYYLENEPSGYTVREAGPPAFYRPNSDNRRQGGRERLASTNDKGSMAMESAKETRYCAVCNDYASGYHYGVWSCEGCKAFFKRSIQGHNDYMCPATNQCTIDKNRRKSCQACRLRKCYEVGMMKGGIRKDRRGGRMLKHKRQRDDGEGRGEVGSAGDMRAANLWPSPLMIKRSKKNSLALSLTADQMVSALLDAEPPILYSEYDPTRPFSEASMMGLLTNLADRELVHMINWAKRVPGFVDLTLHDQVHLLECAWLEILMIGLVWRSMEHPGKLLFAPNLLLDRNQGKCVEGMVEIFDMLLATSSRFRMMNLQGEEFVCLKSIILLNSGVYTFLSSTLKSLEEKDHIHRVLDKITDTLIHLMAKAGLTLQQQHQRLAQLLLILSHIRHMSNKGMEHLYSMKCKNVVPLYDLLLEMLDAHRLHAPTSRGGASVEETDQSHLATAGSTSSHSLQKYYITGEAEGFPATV

CC(C)Oc1cc(-n2nc(C(C)(C)C)oc2=O)c(Cl)cc1Cl
active: [1] 0.427 µM | [3] 284 nM
not listed: [19] | [20]
inactive: all other assays above

Fc1ccc(Oc2ccnc3cc(Cl)cc(Cl)c23)cc1
active: [4] 2.17 µM
not listed: [18] | [19] | [20]
inactive: all other assays above

CCCC1COC(Cn2cncn2)(c2ccc(Cl)cc2Cl)O1 (stereo not given)
inactive: [1] | [2] | [4] | [5] | [6] | [7] | [8] | [9] | [10] | [11] | [12] | [13] | [14] | [16] | [17] | [18]
active: [1] 50 µM | [3] 4.09 µM and 85 µM | [8] 15.9 µM | [10] 50 µM

CCCN(CCC)c1c([N+](=O)[O-])cc(S(N)(=O)=O)cc1[N+](=O)[O-]
inactive: [1] | [2] | [4] | [5] | [6] | [7] | [8] | [9] | [10] | [11] | [12] | [13] | [14] | [15] | [16] | [17] | [18] | [19]
active: [1] 2.2 µM | [3] 302 nM and 134 nM and 567 nM

COc1nc(NC(C)C)nc(NC(C)C)n1
active: [3] 18600 nM | [5] 30.5 µM
inactive: [1] | [2] | [3] | [4] | [5] | [6] | [7] | [8] | [9] | [10] | [11] | [12] | [13] | [20] | [15] | [16] | [17] | [19]
